In the library only some 2.3% were active in any assay of this set; here they are far more common.
MITF TRPM1 inh: reduces MITF-dependent TRPM1 promoter luciferase signal; SK-MEL-5 TRPM1 promoter luciferase, 24 h; inhibition, % at 12.5 µM; 330,000 tested, 0.83% active; AID 488899;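 active = mean inhibition across replicates of 60% or more, whatever share of single replicates reaches that level; inconclusive = some that reach 60%, reason not given; inactive = mean inhibition across replicates below 60%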
697 NFkB inh: inhibitors of the PMA/ionomycin-induced NF-kB reporter in 697 B cells. inhibition, % at 4 µM. 697 B-cell NF-kB luciferase reporter, 16 h. 330,000 tested, 0.33% active; in the data active = inhibition above about 35%
EBV LMP1 NFkB: inhibitors of Epstein-Barr LMP1-induced NF-kappaB reporter | LMP1-induced NF-kappaB luciferase reporter cells, luminescence | inhibition, % at 12.5 µM | AID 504558 | 350,000 tested, 0.69% active; in the data active = inhibition above about 41%; inconclusive = no clear call, values can overlap the other calls;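 note: 0% = neutral control wells and 100% = reference inhibitor control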
Jurkat NFkB inh: lowers PMA/ionomycin-induced NF-kB signal in Jurkat cells; inhibition, % at 4 µM; 330,000 tested, 0.53% active; PMA/ionomycin-induced NF-kB luciferase reporter, luminescence; in the data active = inhibition above about 50%
Gli-Sufu antag: antagonists of Gli-Sufu signaling; Sufu-KO-LIGHT fibroblasts, Gli luciferase reporter luminescence; inhibition, % at 5 µM; 340,000 tested, 0.74% active; AID 588413;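 active = inhibition above about 55%, limit read from the data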;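 note: 0% = DMSO-treated cells and 100% = wells with medium but no cells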
Shn3 3UTR inh: Schnurri-3 reporter inhibition in Clone20 osteoblasts. Clone20 osteoblast Shn3 3'UTR firefly luciferase, 24 h. inhibition, % at 12.5 µM. 360,000 tested, 0.52% active;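 active = mean inhibition of at least 75% with every replicate also reaching 75%; inconclusive = mean inhibition at least 75% but some replicate below; inactive = mean inhibition below 75%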;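 note: 0% = median of neutral control wells and 100% = pilot-screen positive control compound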
The depositor's hits bear a star; ? = inconclusive; · = no result given.

SMILES | MITF TRPM1 inh | 697 NFkB inh | EBV LMP1 NFkB | Jurkat NFkB inh | Gli-Sufu antag | Shn3 3UTR inh
NC1=NC[C@H](Cc2ccc(O)cc2)N1CCc1cccc(F)c1 | -12.8 | 10.0 | -4.4 | 8.4 | -3.7 | -15.7
COc1cc(NC(=O)NCc2ccco2)ccc1-c1ccc(NC(=O)NCc2ccco2)cc1OC | ? | · | 0.9 | · | 1.4 | 82.7*
Cc1cc(/C=C\c2ccc3cc(N(C)C)ccc3[n+]2C)c(C)n1-c1ccccc1 | 100.8* | 4.1 | 52.2* | 13.5 | 93.7* | 95.0*
COCCCNC(=O)c1ccc(CN2CCc3ccccc3C2)cc1 | 7.7 | -2.9 | -2.4 | 1.6 | 8.1 | 3.3
O=C(N=C1SC2CS(=O)(=O)CC2N1c1ccc(F)c(Cl)c1)C1CC1 (configuration not stated) | 2.2 | 4.1 | 2.8 | 3.9 | -21.1 | 1.1
CCN(CC)CCN(C(=O)c1cc2ccccc2cc1OC)c1nc2ccc(OC)cc2s1 | -15.4 | 4.9 | -16.7 | 5.5 | -13.4 | 26.3
CN=c1scc(-c2ccccc2F)n1/N=C/c1ccc(O)c(O)c1O | 85.6* | · | 38.6 | · | -30.5 | 88.4*
CCC(=O)Nc1cccc(C(=O)/C=C/c2cc(Br)ccc2OC)c1 | 91.0* | -47.2 | 66.8* | 28.7 | -21.3 | -14.4
COc1cccc(/C=N/NC(=O)c2c(C)nc3ccc(Br)cn23)c1O | 67.4* | -6.7 | 63.5* | 49.0 | 87.8* | ?
CCSCCc1nnc(NC(=O)Nc2cccc(C(F)(F)F)c2)s1 | 66.9* | 1.0 | 5.1 | 21.7 | 3.3 | 42.6
CC(C)C(CCNC1CCN(C)CC1)c1ccc(Cl)cc1 (configuration not stated) | 89.8* | 21.9 | -22.6 | 43.4 | 9.3 | 11.0
COc1ccc(Sc2ccc(-c3nc4cnccn4c3NC3CCCCC3)cc2OC)cc1 | -0.1 | -20.1 | -13.1 | -5.3 | 4.5 | 55.6
O=C(c1ccccc1)C(C(=O)N1CCc2ccccc2C1)n1ccccc1=O (configuration not stated) | 4.6 | 14.2 | -19.6 | 4.7 | 3.1 | 9.0
COc1ccc(S(=O)(=O)N(C)C[C@@H]2Oc3ccc(NS(C)(=O)=O)cc3C(=O)N([C@@H](C)CO)C[C@H]2C)cc1 | 10.1 | -13.5 | 2.1 | -20.3 | -4.0 | 12.8
Nc1ncnc2c(C3OC(CO)C(O)C3O)scc12 (configuration not stated) | 82.8* | · | 71.1* | · | 44.0 | 97.2*
COc1ccc2cc(CCNC(=O)c3ccc(Br)o3)c(=O)[nH]c2c1 | 2.5 | -9.5 | -3.5 | -17.9 | -11.8 | -19.0
Cc1cc(C)nc(NC(N)=NCCc2ccccc2)n1 | 65.4* | · | 29.9 | · | -0.5 | 27.0
CCCn1c(=O)n(C)c(=O)c2c(SCC(=O)NC34CC5CC(CC(C5)C3)C4)nc(CC(C)C)nc21 | 67.6* | -40.1 | -38.6 | -6.8 | 8.4 | -0.4
Cc1ccc(NC(=O)CCOc2ccccc2)c(C)c1 | · | · | -0.6 | · | 10.1 | 6.7
CCOC(=O)c1c(C)n(C)c2ccc(O)c(CN3CCC(C)CC3)c12 | 9.4 | -11.3 | 8.4 | 7.0 | 2.9 | 30.1
c1ccc2c(-c3ccncc3)c[nH]c2c1 | -12.9 | 15.5 | 76.6* | 1.9 | 4.3 | -9.0
CCOC(=O)N1CCN(S(=O)(=O)c2ccc(C(=O)NNc3nc4c(C)cccc4s3)cc2)CC1 | 19.9 | 5.9 | 91.9* | 2.6 | -0.8 | 41.3
CC[C@@]1(C(=O)OC)N[C@H](CN(C)C(=O)Nc2ccc(Cl)cc2)[C@@H]2C(=O)N(C)C(=O)[C@@H]21 | -7.9 | 7.8 | 3.2 | -9.1 | -5.5 | -5.8
O=C(c1cccs1)N1CC=C(c2ccccc2)CC1 | -26.5 | -6.4 | 73.3* | -15.5 | -15.7 | -32.7
COc1ccc(C(=O)C(CN2CCOCC2)c2ccccc2)cc1 (configuration not stated) | 83.2* | -62.1 | ? | 26.0 | 13.6 | 89.3*
SMILES | MITF TRPM1 inh | 697 NFkB inh | EBV LMP1 NFkB | Jurkat NFkB inh | Gli-Sufu antag | Shn3 3UTR inh
O=C(NCC1CCCO1)c1cc2cc(F)ccc2[nH]1 (configuration not stated) | -5.1 | 2.4 | -3.6 | -15.0 | -9.7 | -25.4
O=C1CC(c2cccs2)Cc2nc(NC(=O)C3CC3)ncc21 (configuration not stated) | 1.8 | 3.3 | 45.3* | 0.7 | 10.4 | ·
O=C(N/N=C/c1ccc([N+](=O)[O-])o1)c1sc2ccccc2c1Cl | 77.7* | -0.5 | -3.9 | 3.6 | -6.5 | 19.7
CC1=C(C(=O)OCCOC(C)C)C(c2cc3c(cc2Br)OCO3)CC(=O)N1 (configuration not stated) | -4.7 | -26.4 | 1.2 | -3.8 | 3.1 | 20.6
O=[N+]([O-])c1ccc(S(=O)Cc2ccccc2)c([N+](=O)[O-])c1 (configuration not stated) | 97.0* | · | 28.6 | · | 25.4 | 95.0*
CCOC(=O)c1c(S(=O)(=O)NCCc2ccco2)c(C)n(C)c1C | 0.5 | 4.9 | 2.2 | 0.2 | -1.0 | -2.5
Cc1ccc(NC(=O)c2cnn(-c3ccccc3)c2C)c(C)c1 | -58.8 | -110.8 | -12.4 | -82.2 | -69.0 | -83.8
CCOC(=O)N1CCN(Cc2cc(Cl)c3cccnc3c2O)CC1 | · | -16.8 | · | 36.5 | 73.2* | ·
CC1=NN(c2ccc(C)c(C)c2)C(=O)/C1=C\C=C\c1ccc([N+](=O)[O-])o1 | 83.5* | -42.1 | 22.9 | 2.3 | 1.3 | 94.8*
CCOC(=O)N1C(=O)[C@@](CC)(c2ccccc2)N1C(=O)OCC | 74.8* | 21.9 | 5.4 | 16.0 | -0.3 | -10.4
Cc1ccc(C(C)C)c(OCc2ccc(C(=O)N/N=C/c3ccc(C(=O)O)cc3)cc2)c1 | -4.4 | -3.0 | -3.0 | -7.2 | 13.9 | 7.6
O=C(Nc1ncc(Br)s1)C(Cc1ccccc1)n1cccc1 (configuration not stated) | -18.2 | -8.4 | 90.8* | 8.9 | 8.7 | -15.3
Cc1ccc(NC(=O)c2cc3ccccc3oc2=N)cc1 | 24.4 | -197.6 | 50.0* | -103.4 | -27.0 | 37.5
CCCNc1c(NS(=O)(=O)c2ccc(OC)c(OC)c2)c(=O)oc2ccccc12 | 7.2 | 11.5 | 2.5 | -6.3 | 5.7 | 8.4
COc1cc(/C=N/N=C(N)N)ccc1OCc1ccc(Cl)cc1 | 89.0* | -143.5 | 13.3 | -4.6 | 51.8 | 55.5
Cc1cccc(S(=O)(=O)N2CN(Cc3ccco3)c3nc4ccccc4nc32)c1 | -9.0 | 0.1 | -11.3 | 26.0 | -1.0 | -12.0
c1ccc(CNc2ncnc3c2cnn3Cc2ccccc2)cc1 | 28.3 | -13.3 | -1.2 | 48.0 | -16.4 | -4.8
Cc1cc(F)ccc1S(=O)(=O)Nc1ccccc1C(=O)Nc1ccccc1-c1nc2ccccc2[nH]1 | ? | 11.9 | -18.2 | -13.1 | 13.0 | 90.8*
O=[N+]([O-])c1cccc2c(N3CCCC3)ccnc12 | 81.3* | 3.7 | -38.4 | 39.1 | -2.7 | 62.4
O=C(NC12CC3CC(CC(C3)C1)C2)c1ccc(Br)o1 | -2.1 | 4.5 | 8.1 | -15.4 | -4.6 | 35.3
COc1ccc(/C=C/C(=O)NC(=S)NNC(=O)c2cnccn2)cc1 | 46.6 | -10.8 | 29.8 | 25.7 | 39.5 | 93.7*
CCn1c(=O)c(C(=O)Nc2ccc(C)cc2C)c(O)c2ccccc21 | 0.1 | 0.4 | 4.3 | -5.2 | -44.0 | -3.9
COc1ccc(C(NC(=O)c2cccnc2)c2cc(Cl)c3cccnc3c2O)cc1OC (configuration not stated) | 19.0 | 1.6 | 35.2 | -4.3 | -9.3 | 92.5*
COc1ccc(CCNC(=O)c2ccc3c(c2)OCCO3)cc1 | -51.0 | -28.1 | -16.9 | -33.5 | -45.7 | -62.7

Source: PubChem
